Several values for one entry are separate records, joined by “and”; a condition that tells them apart may be missing. Equal entries are not always repeated. Results filed as inconclusive are left out. Activity calls are given as the source filed them. Unless noted, calls follow the shape of the full dose curve.
Key:
[1] = biological target: Vitamin D3 receptor (Homo sapiens) (UniProt P11473); experiment: qHTS assay for small molecule antagonists of vitamin D receptor signaling (AID 588541);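 also: receptor activated by calcitriol during compound treatment; series mostly up to about 77 µM; % is scaled to controls: 0 for no effect and ±100 for the full control effect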
Summary of the method: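 VDR-UAS-bla HEK293T cells (2000/well, 2% charcoal-stripped FBS) were treated with titrated compounds plus 1-alpha,25-dihydroxyvitamin D3 (50 nM or 3 nM final) for 16 h at 37 C. CCF4 beta-lactamase fluorescence was read; Hill fits gave IC50.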

[2] = biological target: Vitamin D3 receptor (Homo sapiens) (UniProt P11473); experiment: qHTS assay for small molecule agonists of vitamin D receptor signaling (AID 588543);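 also: 0% = DMSO basal and 100% = reference agonist control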
Summary of the method: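 qHTS in agonist mode: compound titrations stimulate a VDR-driven β-lactamase reporter in HEK293T cells over 16 h at 37 °C. Response normalized to 50 nM 1α,25-dihydroxyvitamin D3 = 100%, DMSO = 0%; Hill fitting gives EC50 and maximal response.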

[3] = qHTS assay for small molecule agonists of retinoid X receptor alpha signaling (AID 588544); settings: HEK293T RXRa-UAS-bla, beta-lactamase reporter, 18 h; 530 nm emission;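 as to activation: 0% = DMSO basal wells and 100% = reference agonist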
[4] = biological target: Retinoic acid receptor RXR-alpha (Homo sapiens) (UniProt P19793); experiment: as above
[5] = biological target: Thyroid hormone receptor beta (Homo sapiens) (UniProt P10828); experiment: qHTS assay for small molecule agonists of thyroid hormone receptor beta signaling (AID 588545)
Summary of the method: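 HEK 293 TR-UAS-bla; agonist mode; 18 hrs, 37 C; CCF4, ex 405/em 460 and 530 nm; norm. T3 10 nM = 100%, DMSO = 0%; Hill fit → EC50, efficacy.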

[6] = qHTS assay for small molecule antagonists of retinoid X receptor alpha signaling (AID 588546; active = well fitted inhibition curve with a large enough effect in the signal ratio, with a control signal flat, not every such curve was filed as active; the % refers to the signal ratio;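 also: cells stimulated with 9-cis-retinoic acid as agonist; % is scaled to controls: 0 for no effect and ±100 for the full control effect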); settings: HEK293T RXRa-UAS-bla, beta-lactamase ratio, antagonist mode; measured here: W530 green channel, cytotoxicity proxy
Summary of the method: (§1)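 Beta-lactamase reporter inhibition, read as CCF4 fluorescence ratio (ex 405, em 460/530 nm) after 2 h at RT. HEK293T UAS-bla cells, 2500/well, were stimulated with 9-cis-RA at 500 or 100 nM final alongside test compound for 18 h at 37 C.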

[7] = biological target: Retinoic acid receptor RXR-alpha (Homo sapiens) (UniProt P19793); experiment: as above; settings: HEK293T RXRa-UAS-bla, beta-lactamase ratio, antagonist mode
Summary of the method: as §1

[8] = biological target: Thyroid hormone receptor beta (Homo sapiens) (UniProt P10828); experiment: qHTS assay for small molecule antagonists of thyroid hormone receptor beta signaling (AID 588547; active = well fitted inhibition curve with a large enough effect in the signal ratio, with a control signal flat, not every such curve was filed as active; the % refers to the signal ratio;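 also: cells stimulated with 0.4 nM T3 agonist during compound exposure; series mostly up to about 77 µM; % is scaled to controls: 0 for no effect and ±100 for the full control effect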); settings: TR-UAS-bla HEK293, beta-lactamase ratio, antagonist mode, 18 h
Summary of the method: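 TR-UAS-bla GripTite HEK293 cells in 2% charcoal/dextran FBS medium were preincubated 4 h at 37 C, given compound (0.59 nM to 92 uM) plus 0.4 nM T3 (final) for 18 h, then CCF4 for 2 h at RT; Hill fit gave IC50.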

[9] = qHTS assay for small molecule agonists of the antioxidant response element (ARE) signaling pathway (AID 651741; active = well fitted activation curve with a large enough effect in the signal ratio; the % refers to the signal ratio; also: % of control where 0% means no effect)
Summary of the method: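 Compounds in DMSO are pinned onto HepG2 ARE-bla cells (2,000/well) that were preincubated 5 h; plates stay 16 h at 37 C, then beta-lactamase activity is detected with LiveBLAzer B/G substrate by fluorescence.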

[10] = qHTS assay for small molecule activators of the p53 signaling pathway (AID 651743; active = well fitted activation curve with a large enough effect in the signal ratio, not every such curve was filed as active; the % refers to the signal ratio; also: series mostly up to about 92 µM; % of control where 0% means no effect); settings: HCT-116 p53RE-bla, beta-lactamase FRET ratio, 16 h; activation: stronger effect = higher value
Summary of the method: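 Cell-based beta-lactamase reporter (p53 response elements, HCT-116 background). After a 5-hour preincubation, cells received compound for 16 hours at 37 C; substrate development ran 2 hours at room temperature.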

[11] = qHTS assay for small molecule activators of the nuclear factor-kappa B (NF-kB) signaling pathway (AID 651749; active = well fitted activation curve with a large enough effect in the signal ratio; the % refers to the signal ratio; also: series mostly up to about 77 µM; % of control where 0% means no effect); settings: NF-kB-bla ME-180 cells, beta-lactamase FRET ratio, 16 h; activation: stronger effect = higher value
Summary of the method: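 Screening used 2,000 ME-180 reporter cells per well exposed to pinned compound (23 nL) or DMSO; after 16 hr at 37C, beta-lactamase expression under NF-kB control was assessed through FRET.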

[12] = qHTS assay for small molecule disruptors of the mitochondrial membrane potential - 5 hr assay (AID 651755); also: % is scaled to controls: 0 for no effect and ±100 for the full control effect; nearly all actives have a fitted effect of over 40% in size
Summary of the method: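 HepG2 cells, attached overnight at 37C, were exposed to compound or DMSO for 5 hr at 37C, 5% CO2. Mito-MPS dye was then added for 30 min, and fluorescence read at 490/535 nm (monomers) and 540/590 nm (aggregates).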

[13] = biological target: Tumor necrosis factor (Homo sapiens) (UniProt P01375); experiment: qHTS assay to identify small molecules that stimulate Tumor Necrosis Factor-alpha (TNF-alpha) secretion (AID 651757; active = well fitted curve in the direction sought with a large enough effect in the signal ratio; the % refers to the signal ratio; also: 0% is about no effect)
Summary of the method: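 Read-out is HTRF, a TR-FRET sandwich of cryptate- and XL665-labeled anti-TNF-alpha antibodies detecting cytokine secreted by THP-1 cells. Cells had been incubated with test compounds at 37 C for 17 hrs beforehand.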

[14] = qHTS assay to identify small molecules that stimulate interleukin-8 (IL-8) secretion (AID 651758; active = well fitted activation curve with a large enough effect in the signal ratio; the % refers to the signal ratio; also: 0% is about no effect)
Summary of the method: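 THP-1, 2000 cells/well; cpd 16 h, 37 C; add cryptate + XL665 anti-IL-8 Abs; RT 1-3 h; TR-FRET read.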

[15] = qHTS assay for environmental chemicals that activate the Aryl hydrocarbon Receptor (AhR) signaling pathway (AID 651777; active = well fitted curve in the direction sought with a large enough effect; an effect the other way counts as inactive or inconclusive; also: % of control where 0% means no effect; nearly all actives have a fitted effect of over 15% in size); settings: 1A2-DRE human hepatoma cells, luciferase, 24 h; activation: stronger effect = higher value
Summary of the method: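 Human hepatoma 1A2-DRE cells stably carrying a DRE/CYP1A2 promoter–luciferase reporter, 1,200 cells/well, exposed to compound 24 hr at 37 C. Luciferase read by One-Glo luminescence after 30 min at room temperature; increased signal marks AhR activation.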

[16] = biological target: Peroxisome proliferator-activated receptor alpha (Homo sapiens) (UniProt Q07869); experiment: qHTS assay for small molecule agonists of the peroxisome proliferator-activated receptor alpha (PPARalpha) signaling pathway (AID 651778; active = well fitted curve in the direction sought with a large enough effect; an effect the other way counts as inactive or inconclusive; also: % of control where 0% means no effect); settings: PathHunter PPARalpha complementation, chemiluminescence, 6 h; stronger effect = higher value
Summary of the method: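 Cells plated at 2,000/well and held overnight at 37 C, 5% CO2, then compound added by pin tool for 6 hr; after PathHunter detection reagent and 60 min at room temperature, chemiluminescence from enzyme complementation was read.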

[17] = qHTS assay for small molecule agonists of the antioxidant response element (ARE) signaling pathway measured by Nrf2-dependant transcriptional activity (AID 720636; active = well fitted curve in the direction sought with a large enough effect in the repeat runs; an effect the other way counts as inactive or inconclusive; also: % of control where 0% means no effect)
Summary of the method: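 ARE-luc HepG2 cells carrying an Nrf2-responsive luciferase reporter, in medium with 1% dialyzed FBS, exposed to compound for 16 hr at 37 C, 5% CO2. Luminescence read 30 min after ONE-Glo addition.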

[18] = qHTS assay for small molecule antagonists of the retinoid-related orphan receptor gamma (ROR-gamma) signaling pathway - cell viability counter screen (AID 720652; active = well fitted curve in the direction sought with a large enough effect in the repeat runs; an effect the other way counts as inactive or inconclusive;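 also: series mostly up to about 92 µM; compound exposure lasted 16 hr before ATP read; % is scaled to controls: 0 for no effect and ±100 for the full control effect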)
Summary of the method: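 Luminescence from CellTiter-Glo after 30 min at room temperature reported cellular ATP as the cytotoxicity measure. Cells were the CHO reporter line with doxycycline-induced ROR-gamma expression, exposed to compound for 16 hr at 37 C.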

[19] = qHTS assay for small molecule agonists of the antioxidant response element (ARE) signaling pathway measured by Nrf2-dependant transcriptional activity - cell viability counter screen (AID 720653; active = well fitted curve in the direction sought with a large enough effect in the repeat runs; an effect the other way counts as inactive or inconclusive; also: % is scaled to controls: 0 for no effect and ±100 for the full control effect); settings: ARE-bla HepG2 viability, CellTiter-Glo ATP luminescence, 16 h; stronger effect = lower value
Summary of the method: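 ARE-bla HepG2 cells (2,000/well) rested 5 hrs at 37C/5% CO2, then exposed to compounds in DMSO for 16 hrs. Viability was read in the same wells as intracellular ATP by luminescence, 30 min at room temperature after reagent addition.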

[20] = qHTS assay for cell viability of HEK293 cells (AID 743288; active = well fitted curve in the direction sought with a large enough effect; an effect the other way counts as inactive or inconclusive; also: % is scaled to controls: 0 for no effect and ±100 for the full control effect; nearly all actives have a fitted effect of over 50% in size); settings: ATP luminescence (CellTiter-Glo), 18 h; max response: stronger effect = lower value
Summary of the method: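 The Tox21 protocol used parental HEK293 cells treated for 18 h at 37 C with compounds delivered by pintool; ATP-coupled luminescence after 30 min at room temperature gave viability.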

[21] = qHTS assay for cell viability of the p53RE-bla HCT-116 cell line (AID 743292; active = well fitted curve in the direction sought with a large enough effect; an effect the other way counts as inactive or inconclusive; also: % is scaled to controls: 0 for no effect and ±100 for the full control effect; nearly all actives have a fitted effect of over 55% in size)
Summary of the method: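 CellSensor p53RE-bla HCT-116 cells (4,000/well) pre-incubated 5 h at 37 C, then exposed to compounds in DMSO for 16 h at 37 C. Viability read as ATP content by CellTiter-Glo luminescence after 30 min at room temperature.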

[22] = biological target: Nuclear receptor subfamily 1 group I member 2 (Rattus norvegicus) (UniProt Q9R1A7); experiment: qHTS assay for small molecule activators of the rat pregnane X receptor (rPXR) signaling pathway (AID 651751; call rule not given here; also: 0% is about no effect); settings: rPXR reporter cells, luciferase (One-Glo), 24 h
[23] = qHTS assay for small molecule activators of the human pregnane X receptor (PXR) signaling pathway (AID 720659; call rule not given here; also: 0% is about no effect)

Vitamin D3 receptor (Homo sapiens), sequence (P11473 whole entry, looked up): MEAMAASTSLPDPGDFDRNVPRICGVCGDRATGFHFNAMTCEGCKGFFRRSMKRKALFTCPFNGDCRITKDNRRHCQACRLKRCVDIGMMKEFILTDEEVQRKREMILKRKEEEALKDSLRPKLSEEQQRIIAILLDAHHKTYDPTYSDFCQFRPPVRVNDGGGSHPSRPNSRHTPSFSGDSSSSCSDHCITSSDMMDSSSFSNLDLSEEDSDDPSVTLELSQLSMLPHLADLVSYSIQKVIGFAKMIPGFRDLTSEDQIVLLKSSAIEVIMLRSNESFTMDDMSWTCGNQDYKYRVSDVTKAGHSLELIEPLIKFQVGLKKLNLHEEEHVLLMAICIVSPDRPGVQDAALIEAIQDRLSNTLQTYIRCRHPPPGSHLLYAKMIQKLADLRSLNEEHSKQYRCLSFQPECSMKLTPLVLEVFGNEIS
Thyroid hormone receptor beta (Homo sapiens), sequence (P10828 whole entry, looked up): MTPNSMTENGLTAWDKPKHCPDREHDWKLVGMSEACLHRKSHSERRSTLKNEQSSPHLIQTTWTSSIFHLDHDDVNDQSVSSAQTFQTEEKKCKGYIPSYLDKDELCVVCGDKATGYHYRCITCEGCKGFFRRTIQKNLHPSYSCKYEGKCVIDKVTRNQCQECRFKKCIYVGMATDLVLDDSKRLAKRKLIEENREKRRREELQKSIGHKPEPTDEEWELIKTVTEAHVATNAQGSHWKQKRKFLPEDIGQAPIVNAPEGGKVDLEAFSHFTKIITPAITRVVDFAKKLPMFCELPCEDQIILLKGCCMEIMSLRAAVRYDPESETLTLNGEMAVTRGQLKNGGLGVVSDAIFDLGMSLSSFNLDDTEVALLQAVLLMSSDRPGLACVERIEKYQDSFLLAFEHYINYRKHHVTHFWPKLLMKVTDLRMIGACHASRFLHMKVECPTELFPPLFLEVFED
Retinoic acid receptor RXR-alpha (Homo sapiens), sequence (P19793 whole entry, looked up): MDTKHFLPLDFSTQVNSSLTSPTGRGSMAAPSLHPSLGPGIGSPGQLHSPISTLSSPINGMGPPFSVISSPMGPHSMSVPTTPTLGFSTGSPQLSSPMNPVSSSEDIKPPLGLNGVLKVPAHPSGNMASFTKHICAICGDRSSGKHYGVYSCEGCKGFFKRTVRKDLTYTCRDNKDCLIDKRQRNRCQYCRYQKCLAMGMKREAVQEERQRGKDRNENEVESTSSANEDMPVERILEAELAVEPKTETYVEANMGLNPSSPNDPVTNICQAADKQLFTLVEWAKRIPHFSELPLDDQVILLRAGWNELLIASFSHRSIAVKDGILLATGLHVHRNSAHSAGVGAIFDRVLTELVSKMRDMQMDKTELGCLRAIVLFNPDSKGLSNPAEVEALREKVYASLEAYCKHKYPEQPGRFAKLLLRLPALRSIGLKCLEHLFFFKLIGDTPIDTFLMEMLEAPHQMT
Peroxisome proliferator-activated receptor alpha (Homo sapiens), sequence (Q07869 whole entry, looked up): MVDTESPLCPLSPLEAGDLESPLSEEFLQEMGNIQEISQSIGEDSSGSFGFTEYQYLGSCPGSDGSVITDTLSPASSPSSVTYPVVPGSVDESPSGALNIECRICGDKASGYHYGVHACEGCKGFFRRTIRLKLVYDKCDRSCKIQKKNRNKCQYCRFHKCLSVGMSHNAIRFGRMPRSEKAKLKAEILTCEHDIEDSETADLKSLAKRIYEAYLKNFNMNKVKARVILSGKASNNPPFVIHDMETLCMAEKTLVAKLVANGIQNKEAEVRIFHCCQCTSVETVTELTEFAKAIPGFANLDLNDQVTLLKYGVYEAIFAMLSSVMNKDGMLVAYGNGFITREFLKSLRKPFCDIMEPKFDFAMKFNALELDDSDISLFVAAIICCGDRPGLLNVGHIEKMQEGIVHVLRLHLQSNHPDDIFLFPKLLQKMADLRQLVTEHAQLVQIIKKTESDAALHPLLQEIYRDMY
Nuclear receptor subfamily 1 group I member 2 (Rattus norvegicus), sequence (Q9R1A7 whole entry, looked up): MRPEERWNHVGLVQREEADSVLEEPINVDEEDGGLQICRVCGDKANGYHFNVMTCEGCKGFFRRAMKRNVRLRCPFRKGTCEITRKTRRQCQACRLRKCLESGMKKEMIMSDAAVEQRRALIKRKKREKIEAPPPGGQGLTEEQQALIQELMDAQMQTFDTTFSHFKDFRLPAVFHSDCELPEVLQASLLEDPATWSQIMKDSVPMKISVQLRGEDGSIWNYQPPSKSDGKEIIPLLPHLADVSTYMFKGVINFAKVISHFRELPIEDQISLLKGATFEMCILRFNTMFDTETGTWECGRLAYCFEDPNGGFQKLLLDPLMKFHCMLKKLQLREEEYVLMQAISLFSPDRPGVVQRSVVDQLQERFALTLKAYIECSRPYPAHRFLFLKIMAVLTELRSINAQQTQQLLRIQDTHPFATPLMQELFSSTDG
Tumor necrosis factor (Homo sapiens), sequence (P01375 whole entry, looked up): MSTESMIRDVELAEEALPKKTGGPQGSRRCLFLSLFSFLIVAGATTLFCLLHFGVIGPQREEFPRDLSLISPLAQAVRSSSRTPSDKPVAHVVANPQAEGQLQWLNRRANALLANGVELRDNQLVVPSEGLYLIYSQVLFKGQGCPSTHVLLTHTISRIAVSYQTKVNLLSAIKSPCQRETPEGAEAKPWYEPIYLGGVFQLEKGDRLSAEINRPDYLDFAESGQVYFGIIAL

CCCCOC(=O)c1ccccc1C(=O)OCCCC
-3.09%: max response [6]
inactive: outcome [1] | outcome [2] | Potency [4] | outcome [5] | max response [7] -10.9% | activity change % (negative = inhibition) [8] 17.1% and -3.92% | Potency [9] | activation [10] -2.51% and -0.006% | activation [11] -1.75% and -1.98% | Potency [12] | outcome [13] | Potency [14] | activation [15] -0.984% and 1.91% | max response [16] -1.47% and -0.868% | outcome [17] | Potency [18] | max response [19] -12.7% and 12.7% | max response [20] -1.27% and -9.6% | Potency [21] | max response [22] 4.96% and 5.3% | outcome [23]
-8.82% and -0.286%: max response [3]

— PubChem BioAssay (NCATS)
